# From PubChem BioAssay AID504834 (National Center for Advancing Translational Sciences (NCATS), 2011)
# About 22,000 (6.9%) of roughly 320,000 compounds were called active. Not shown: some 27% with an inconclusive outcome. What follows is part of a selection rich in actives, with near analogues and random picks from the rest. Unmarked numbers belong to inactive results. The call rests on the fitted dose curve; in most records, active means well fitted inhibition curve with a large enough effect; inconclusive means small, poorly fitted or top-dose-only effect, or another doubt; inactive means no such curve, though single readings can be large or run the other way.
# Experiment: Primary qHTS for delayed death inhibitors of the malarial parasite plastid, 96 hour incubation
# Details: P. falciparum luciferase reporter growth; series mostly up to 28.7 µM; activity change, negative = inhibition: at the top concentration
# Procedure, shortened: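 Erythrocytes infected with luciferase-expressing P. falciparum were dispensed at 2% hematocrit and 0.05% parasitemia (final), then incubated with compounds 96 hours at 37 C in 5% CO2. Luminescence after detection reagent addition reported growth.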
# On the % scale 0 is the no-effect control and ±100 the full control effect; potency means the concentration at half of the fitted maximal effect.
SMILES,"activity change, negative = inhibition [%]",Potency
CCCCCCC(=O)Nc1nc(C)c(-c2csc(Nc3cc(Cl)ccc3OC)n2)s1,,2.62 µM (active)
COc1ccccc1-n1c(CNC(=O)c2ccccc2)nnc1SCC(=O)Nc1nnc(C)s1,8.45,
Cc1cc(=O)oc2c(C)c(OCC(=O)N3CCN(Cc4ccc5c(c4)OCO5)CC3)ccc12,11.4,
COc1ccc(CCNS(=O)(=O)c2cn(C)nc2C)cc1,-3.77,
COc1ccc(CCNC2=CC(=O)CC(C)(C)C2)cc1,0,
COc1ccc(C(=O)COC(=O)CNC(=O)c2cccs2)cc1Br,-21.6,
O=C(CN1CCN(S(=O)(=O)/C=C/c2ccccc2)CC1)Nc1ccc(N2CCOCC2)cc1,-2.43,
CCCCCCSc1ccc([C@@H]2[C@@H]3C(=O)N(CC)C(=O)[C@@H]3[C@]3(C(=O)OC)CCCCN23)cc1OC,,6.57 µM (active)
Cc1ccc(OCCOc2cccc(/C=N/NC(N)=O)c2)cc1,-1.16,
Cc1ccc(NC(=O)NCC(c2cccnc2)N2CCOCC2)cc1 (stereo not given),11.9,
O=C(NCc1ccco1)c1ccc(CS(=O)(=O)Cc2ccc(F)cc2)o1,,8.28 µM (active)
CCOc1ccccc1N1C(=O)CC(Sc2nccc(C)n2)C1=O (stereo not given),-19.9,
OC(CNCc1ccc(Cl)c(Cl)c1)c1ccccc1 (stereo not given),1.84,
CC(=O)Nc1c2c(nn1-c1cccc(C)c1)CSC2,20.2,
C=C1CCC(N(O)c2cc(C)on2)C(=C)CCC2C1CC2(C)C (stereo not given),,4.65 µM (active)
Cc1cccc(OCC(=O)NCCNC(=O)c2cccnc2)c1,-11.1,
COc1ccc(/C=C(\C#N)C(=O)NCCCn2ccnc2)cc1,-13.6,
CCc1ccc(N(CC(=O)NCc2cccnc2)S(=O)(=O)c2ccccc2)cc1,38.2,
CC1CC(=O)N(CC(=O)Nc2cccc(Cl)c2)c2ccccc2S1(=O)=O (stereo not given),-29.7,
COc1cc(NC(=O)CCNC(=O)Cn2ccc3ccccc3c2=O)cc(OC)c1OC,-20.8,
Cc1nn2c(NCCN(C)C)c3c(nc2c1-c1ccccc1)CCC3,,11.7 µM (active)
CCCCN(C)CCCNC(=O)c1cc(-c2cccs2)nc2ccccc12,-14,
Cc1ccc(C(=O)N2CCC(n3nccc3NC(=O)Nc3cccc(F)c3)CC2)cn1,0,
C=CCC(NC(=O)Cc1ccccc1)C(=O)NCCC (stereo not given),-3.59,
COc1cc(C(=O)N[C@@H](C)C(=O)NCc2ccco2)cc(OC)c1OC,16,
Cc1c(-c2nn(C)c(=O)c3ccccc23)oc2ccc(F)cc2c1=O,,4.15 µM (active)
COc1ccc(N2CCN(C(=O)C3CCN(C(=O)c4ccccc4Cl)CC3)CC2)cc1,26,
O=C(O)/C=C\C(=O)Nc1ccc(OCc2ccccc2)cc1,,4.15 µM (active)
COc1cccc(C(=O)NNC(=O)c2ccccc2Br)c1,7.37,
CCc1nc(N2CCN(C(C)=O)CC2)c2c3c(sc2n1)CCCC3,0,
